Measured values: PubChem BioAssay AID1159580 (chemical genetic matrix, 2015)
Values joined by “and” are separate entries in the source; they are usually repeats but may differ in a detail not shown here. Equal entries are not always repeated. In all, about 5,500 compounds went through this assay and about 2,000 (36%) were called active. Roughly 18% stayed inconclusive and do not appear here. Cut-off read from the data, not from the text of the source: active = normalized growth mostly below about 0.91 (no sharp cut-off); inconclusive = no clear call, values can overlap the other calls; inactive = mostly above about 0.92. The list shows a part of the results.

Test: chemical genetic growth profiling, strain panel (AID 1159580);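 note: tested at 20 µM; growth read once vehicle control cultures reached saturation at 30 °C; 1 = growth at the plate median or of vehicle wells; lower values mean less growth of the strain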
Settings: S. cerevisiae deletion strains, growth OD

Measured: normalized growth

Nc1ccc(S(=O)(=O)Nc2nccs2)cc1
inactive: locus YAL013W, strain DEP1, hits give low values 1.01 | locus YAL021C, strain ccr4, hits give low values 1.02 | locus YAL026C, strain drs2, hits give low values 1.01 | locus YAL030W, strain snc1, hits give low values 1.02 | locus YBL061C, strain skt5, hits give low values 1.01 | locus YBR009C, strain hhf1, hits give low values 1 | locus YBR021W, strain FUR4, hits give low values 1 | locus YBR023C, strain chs3, hits give low values 1.03 | locus YBR171W, strain sec66, hits give low values 1.03 | locus YBR229C, strain ROT2, hits give low values 1 | locus YBR231C, strain swc5, hits give low values 1.04 | locus YBR279W, strain paf1, hits give low values 1.01 | locus YCL011C, strain gbp2, hits give low values 1.01 | locus YCL016C, strain dcc1, hits give low values 1 | locus YCL029C, strain bik1, hits give low values 0.998 | locus YCL069W, strain vba3, hits give low values 1.01 | locus YCR088W, strain abp1, hits give low values 1.01 | locus YDL005C, strain med2, hits give low values 1.01 | locus YDL035C, strain GPR1, hits give low values 1.04 | locus YDL040C, strain nat1, hits give low values 1.02 | locus YDL074C, strain BRE1, hits give low values 1.01 | locus YDL101C, strain DUN1, hits give low values 1 | locus YDL134C, strain PPH21, hits give low values 1.01 | locus YDL185W, strain tfp1, hits give low values 1.01 | locus YDL192W, strain arf1, hits give low values 1.01 | locus YDR001C, strain nth1, hits give low values 1.02 | locus YDR069C, strain doa4, hits give low values 1.02 | locus YDR101C, strain arx1, hits give low values 1 | locus YDR137W, strain rgp1, hits give low values 1.02 | locus YDR150W, strain NUM1, hits give low values 1.01 | locus YDR159W, strain sac3, hits give low values 1.02 | locus YDR162C, strain NBP2, hits give low values 1.02 | locus YDR195W, strain ref2 1.01 | locus YDR297W, strain sur2, hits give low values 1.02 | locus YDR318W, strain mcm21, hits give low values 0.985 | locus YDR334W, strain swr1, hits give low values 1.01 | locus YDR335W, strain msn5, hits give low values 1.02 | locus YDR388W, hits give low values 0.995 | locus YDR392W, strain spt3, hits give low values 0.954 | locus YDR502C, strain sam2, hits give low values 1.01 | locus YEL003W, strain gim4, hits give low values 1.02 | locus YEL037C, strain rad23, hits give low values 1.01 | locus YEL061C, strain CIN8 (second series), hits give low values 1.01 | locus YEL061C, strain CIN8, hits give low values 1 | locus YER015W, strain faa2, hits give low values 1.04 | locus YER016W, strain bim1, hits give low values 0.997 | locus YER110C, hits give low values 0.995 | locus YER111C, strain swi4, hits give low values 1.01 | locus YER155C, strain BEM2 (second series), hits give low values 1.01 | locus YER155C, strain BEM2, hits give low values 0.996 | locus YER167W, strain BCK2, hits give low values 1.03 | locus YFR010W, strain ubp6, hits give low values 1.02 | locus YGL078C, strain dbp3, hits give low values 1.01 | locus YGL086W, strain mad1, hits give low values 1.02 | locus YGL167C, strain pmr1, hits give low values 1.02 | locus YGL173C, strain kem1, hits give low values 1.02 | locus YGL227W, strain vid30, hits give low values 1.02 | locus YGL240W, strain doc1, hits give low values 1.02 | locus YGL248W, strain PDE1, hits give low values 1.02 | locus YGL253W, strain hxk2, hits give low values 1.02 | locus YGR078C, strain PAC10, hits give low values 1 | locus YGR135W, strain pre9, hits give low values 1.01 | locus YGR229C, strain SMI1, hits give low values 1.01 | locus YGR252W, strain gcn5, hits give low values 1.06 | locus YHR013C, strain ard1, hits give low values 1 | locus YHR027C, strain rpn1, hits give low values 1.02 | locus YHR030C, strain SLT2, hits give low values 1.01 and 0.999 | locus YHR079C, strain IRE1 (second series), hits give low values 0.995 | locus YHR079C, strain IRE1, hits give low values 1.03 | locus YHR094C, strain hxt1, hits give low values 0.99 | locus YHR129C, strain ARP1, hits give low values 1 | locus YHR142W, strain chs7, hits give low values 1.01 | locus YHR200W, strain rpn10, hits give low values 1 | locus YIL066C, strain RNR3, hits give low values 1.02 | locus YIL073C, strain SPO22, hits give low values 1 | locus YIL125W, strain kgd1, hits give low values 1.01 | locus YIR030C, strain dcg1, hits give low values 0.995 | locus YJL092W, strain hpr5, hits give low values 1.01 | locus YJL095W, strain BCK1 (second series), hits give low values 1.02 | locus YJL095W, strain BCK1, hits give low values 1 | locus YJL115W, strain asf1, hits give low values 1.02 | locus YJL129C, strain trk1, hits give low values 1.02 | locus YJL134W, strain LCB3, hits give low values 1.01 | locus YJL154C, strain vps35, hits give low values 1.01 | locus YJL164C, strain tpk1, hits give low values 0.996 | locus YJL166W, strain qcr8, hits give low values 1.03 | locus YJL168C, strain set2, hits give low values 0.992 | locus YJL187C, strain SWE1 (second series), hits give low values 1.01 | locus YJL187C, strain SWE1, hits give low values 1.02 | locus YJR043C, strain POL32, hits give low values 1 | locus YJR066W, strain TOR1, hits give low values 0.939
